# In PubChem BioAssay AID624483 (NMMLSC, 2012):
# Among all 360,000 compounds or so, about 11,000 (3.1%) were called active. Not shown: some 2% with an inconclusive outcome. Only a selection was taken, and actives are over-represented in it overall. A number with no mark means an inactive call. No stated cut-off is given here; in the data, active means fluorescence intensity above about 16000; inconclusive means no clear call, values can overlap the other calls; inactive means below that.
# Assay: counter-screen for toxin protease inhibitors: compound fluorescence, primary screen, artefact control for toxin protease inhibitor project, biochemical, multiplex microsphere, HTS (AID 624483)
# Conditions: compound autofluorescence counterscreen, microsphere flow cytometry; stronger effect = higher value
row,Structure (SMILES),fluorescence intensity
1,COC(=O)c1ccc(NC(=O)c2ccccc2NS(=O)(=O)c2ccccc2)cc1,20200 (active)
2,CC(C)OC(=O)CN1C(=O)C(=O)c2ccccc21,22400 (active)
3,CC1CCCCC1NC(=O)CCS(=O)(=O)c1cccc2nonc12 (configuration not stated),4530
4,CCOC(=O)C1CCCN(C(=O)c2ccc(N(C)C)cc2)CC1 (configuration not stated),2830
5,CC(=O)c1cc2c(cc1NC(=O)CN1CCCCCC1)OCO2,3760
6,CN(C(=O)c1cccc(NC(=O)C2CCN(C(=O)OC(C)(C)C)CC2)c1)C1CCC1,4250
7,CCCCOc1ccc(C(=O)NCc2ccncc2)cc1,20300 (active)
8,Cc1cnc(NC(=O)C2CCCC2)s1,3280
9,O=c1[nH][nH]c2c1[C@H](c1ccc(Cl)cc1)O[C@H](CCc1ccccc1)C2,5920
10,Clc1ccc(CSc2nnc([C@@H]3CCCN3)o2)cc1,6580
11,O=S1(=O)CC(N2CCN(CCO)CC2)CN1Cc1cn(Cc2cccc(Cl)c2)nn1 (configuration not stated),5760
12,Cc1ccc(-c2csc(N(Cc3ccco3)C(=O)c3cccs3)n2)cc1,2850
13,CCOC(=O)c1cnc(SCC(=O)NCc2ccco2)nc1N,9800
14,CCOC(=O)CN1CCC(c2ccccc2)CC1,2610
15,COc1ccc(CN2CN(C(C)C)CSC2=S)cc1,24500 (active)
16,CCOc1cc2[nH]c(=O)n(Cc3ccc(C(=O)NCCCN4CCCC4=O)cc3)c(=O)c2cc1OCC,4740
17,CCCCc1nnc(NC(=O)CSc2nc(N)cc(=O)[nH]2)s1,4560
18,CC(C)(C)C1CCC(=O)N2CCC[C@]2(c2ccccc2)C1 (some centres not stated),5900
19,O=C(COC(=O)CCc1nc2ccccc2c(=O)[nH]1)Nc1ccc(N2CCOCC2)cc1,4110
20,CN(C)c1cccc(NC(=O)c2ccc(-c3ccc(F)c(F)c3)c3ccoc23)c1,3910
21,Cc1ccc(C)c(NC(=O)c2ccc3nccnc3c2)c1,4320
22,CC(=O)N1C[C@@H](CO)[C@@H](N(C)C(=O)c2ccco2)C[C@H]1c1ccccc1,6130
23,Cc1nc2ccccc2c2oc(C(=O)NCCCN3CCC(C)CC3)cc12,6790
24,CN(C)CCNC(=O)Nc1cccc(Cl)c1Cl,2400
25,COc1ccc(N(CCC#N)S(=O)(=O)c2ccc(Cl)cc2)cc1,19700 (active)
26,CCCCNc1nc2c(c(=O)[nH]c(=O)n2C)n1CCOc1ccccc1,20600 (active)
27,CC1(C(=O)NS(=O)(=O)c2ccccc2)CCN1C(=O)c1ccccc1 (configuration not stated),3830
